Measurements taken from PubChem BioAssay (EPA / NIEHS).
Active and inactive are the calls of the source. The calls were made as follows: active = hit-call score of the fitted dose curve at least 0.9, where 1 is the maximum; inactive = score below 0.9.

Experiments:
[1] = ATG_E_Box_CIS: Attagene CIS-FACTORIAL HepG2 Assay for human Enhancer Box (E-box) (AID 2282936); conditions: HepG2 E-box cis-reporter transcription, actives raise or lower the signal
In short: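 Transiently transfected HepG2, endogenous TF-driven reporters, 24 h dosing. Readout: RT-PCR plus capillary electrophoresis of fluorescent reporter fragments. Gain or loss of signal fitted bidirectionally against DMSO baseline.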

[2] = ATG_EGR_CIS: Attagene CIS-FACTORIAL HepG2 Assay for human Early Growth Response 1 (EGR1) (AID 2282938); conditions: HepG2 Attagene CIS-FACTORIAL EGR reporter mRNA; actives raise or lower the signal
In short: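 Cell-based multiplex transcription assay: HepG2 carrying transfected cis-element reporter units, 24 h chemical treatment. Fluorescence from capillary electrophoresis of RT-PCR products gives mRNA levels; fitting is bidirectional relative to DMSO.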

[3] = ATG_Ets_CIS: Attagene CIS-FACTORIAL HepG2 Assay for human Erythroblast Transformation Specific (ETS) (AID 2282941); conditions: HepG2 ETS cis-reporter transcription, actives raise or lower the signal
In short: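 Bidirectional fit versus DMSO of reporter mRNA signal, detected by RT-PCR and capillary electrophoresis in HepG2 cells transiently transfected with cis-element reporters and dosed 24 h.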

[4] = biological target: Hepatocyte nuclear factor 3-beta (Homo sapiens) (UniProt Q9Y261); test: ATG_FoxA2_CIS: Attagene CIS-FACTORIAL HepG2 Assay for human Forkhead box A2 (FOXA2) (AID 2282942); conditions: HepG2 cis-reporter transcription factor activity, 24 h; actives raise or lower the signal
Sequence of Hepatocyte nuclear factor 3-beta (Homo sapiens) (Q9Y261 whole entry, looked up): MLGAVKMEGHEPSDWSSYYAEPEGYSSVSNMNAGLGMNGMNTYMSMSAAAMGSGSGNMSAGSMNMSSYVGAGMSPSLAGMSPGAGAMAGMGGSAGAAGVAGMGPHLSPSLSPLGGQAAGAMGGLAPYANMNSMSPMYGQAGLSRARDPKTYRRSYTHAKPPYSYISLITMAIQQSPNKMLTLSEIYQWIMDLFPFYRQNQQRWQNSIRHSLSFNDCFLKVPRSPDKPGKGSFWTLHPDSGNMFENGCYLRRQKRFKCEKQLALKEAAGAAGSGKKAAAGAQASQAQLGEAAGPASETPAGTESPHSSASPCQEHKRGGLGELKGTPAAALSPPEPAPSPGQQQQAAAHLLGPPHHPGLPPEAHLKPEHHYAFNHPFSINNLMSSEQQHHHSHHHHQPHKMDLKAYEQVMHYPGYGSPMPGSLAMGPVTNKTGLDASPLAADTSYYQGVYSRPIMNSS
In short: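 In transiently transfected human HepG2 cells, promoter-driven reporter mRNA levels after 24 h chemical exposure are determined via RT-PCR with capillary electrophoresis. DMSO serves as baseline for bidirectional fitting.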

[5] = ATG_FoxO_CIS: Attagene CIS-FACTORIAL HepG2 Assay for human Forkhead box O (FoxO) (AID 2282943); conditions: HepG2 Attagene cis-reporter, FoxO element, mRNA; actives raise or lower the signal
In short: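 Transfected HepG2 reporter cells exposed to test chemical for 24 h; reporter RNA measured by reverse transcription, PCR and fluorescent capillary electrophoresis; curves fitted for increases and decreases against DMSO.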

[6] = ATG_GATA_CIS: Attagene CIS-FACTORIAL HepG2 Assay for human GATA Binding Protein (AID 2282944); conditions: HepG2 GATA cis-element reporter, Attagene multiplex mRNA; actives raise or lower the signal
In short: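 Reporter transcripts from a GATA cis-regulated unit, among multiplexed reporters in transfected HepG2 cells, were measured by RT-PCR with capillary electrophoresis after 24 h dosing. Induction or loss scored relative to DMSO.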

[7] = ATG_GLI_CIS: Attagene CIS-FACTORIAL HepG2 Assay for human Zinc Finger Protein GLI1 (AID 2282945); conditions: HepG2, Attagene cis-factorial reporter mRNA, GLI element; actives raise or lower the signal
In short: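 Transiently transfected HepG2 cells report endogenous transcription factor activity via cis-element-driven reporter units. After 24 h compound exposure, reporter mRNA was measured by RT-PCR with capillary electrophoresis; bidirectional fitting against DMSO baseline.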

[8] = biological target: Bile acid receptor (Homo sapiens) (UniProt Q96RI1); test: ATG_IR1_CIS: Attagene CIS-FACTORIAL HepG2 Assay for human Nuclear Receptor Subfamily 1 Group H Member 4 (NR1H4), IR1 submotif (AID 2282946); conditions: IR1 reporter transcription, actives raise or lower the signal
Sequence of Bile acid receptor (Homo sapiens) (Q96RI1 whole entry, looked up): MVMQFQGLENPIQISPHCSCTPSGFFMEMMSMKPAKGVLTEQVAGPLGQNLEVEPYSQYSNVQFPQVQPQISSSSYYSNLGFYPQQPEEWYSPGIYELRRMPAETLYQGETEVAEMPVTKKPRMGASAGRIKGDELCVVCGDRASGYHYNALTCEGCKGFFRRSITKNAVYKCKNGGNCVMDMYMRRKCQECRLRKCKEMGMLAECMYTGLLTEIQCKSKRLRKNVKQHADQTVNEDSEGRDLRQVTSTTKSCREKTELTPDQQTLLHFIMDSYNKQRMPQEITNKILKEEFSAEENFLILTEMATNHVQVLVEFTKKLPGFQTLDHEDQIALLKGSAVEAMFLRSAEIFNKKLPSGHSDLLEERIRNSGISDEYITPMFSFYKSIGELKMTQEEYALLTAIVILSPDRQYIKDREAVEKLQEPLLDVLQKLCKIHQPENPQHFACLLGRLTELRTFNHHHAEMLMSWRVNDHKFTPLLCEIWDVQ
In short: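 Fluorescence of capillary-separated, HpaI-digested RT-PCR reporter products gave IR1-element mRNA induction in HepG2 cells 24 h after dosing. Endogenous transcription factors drove the cis-regulated reporters; activity was fitted bidirectionally against DMSO.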

[9] = ATG_M_19_CIS: Attagene CIS-FACTORIAL HepG2 Assay for M19 Transcription Factor (Internal Marker) (AID 2282939); conditions: HepG2 Attagene CIS-FACTORIAL M19 internal marker reporter; actives raise or lower the signal
In short: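 Internal marker readout, fitted in both directions against DMSO, from HepG2 cells carrying transfected cis-element reporter constructs; RT-PCR and capillary electrophoresis of reporter mRNA after 24 h exposure.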

Row | Structure (SMILES) | outcome [1] | outcome [2] | outcome [3] | outcome [4] | outcome [5] | outcome [6] | outcome [7] | outcome [8] | outcome [9] | AC50 [1] | AC50 [2] | AC50 [8]
1 | O=C1c2c(O)cccc2Cc2cccc(O)c21 | inactive | inactive | inactive | inactive | inactive | inactive | inactive | inactive | – | – | – | –
2 | CCCCC(CC)CO (stereo unspecified) | inactive | inactive | inactive | inactive | inactive | inactive | inactive | inactive | – | – | – | –
3 | Nc1nc(=S)c2[nH]cnc2[nH]1 | inactive | inactive | inactive | inactive | inactive | inactive | inactive | – | inactive | – | – | –
4 | COc1ccc(OC(F)(F)F)cc1CN[C@H]1CCCN[C@H]1c1ccccc1 | – | inactive | inactive | inactive | inactive | inactive | inactive | inactive | – | 11 µM (active) | – | –
5 | O=C(O)c1[nH]n(-c2ccc(S(=O)(=O)O)cc2)c(=O)c1N=Nc1ccc(S(=O)(=O)O)cc1 | inactive | inactive | inactive | inactive | inactive | inactive | inactive | inactive | – | – | – | –
6 | C=CCCCCCCCCCCCC | inactive | inactive | inactive | inactive | inactive | inactive | inactive | inactive | – | – | – | –
7 | CN(C)CCCN(C)CCCN(C)C | inactive | inactive | inactive | inactive | inactive | inactive | inactive | inactive | inactive | – | – | –
8 | CN(C)C(=O)NC1(c2ccccc2)CCN(CCC[C@]2(c3ccc(Cl)c(Cl)c3)CCCN(C(=O)c3ccccc3)C2)CC1 | – | – | inactive | inactive | inactive | inactive | inactive | – | inactive | 4.17 µM (active) | 2.75 µM (active) | 4.21 µM (active)
